The results in this text go back to PubChem BioAssay (NCI).

What all share (experiment): NCI-60 one-dose screen, 48 h (100 = growth as untreated, 0 = no growth, -100 = all killed)
Holding throughout (settings): 10 µM

Assay [1] concerns T-47D breast.
The test system of assay [2] is BT-549 breast.
The subject of assay [3] is MDA-MB-435 melanoma.
Assay [4] concerns SW-620 colon.
Assay [5] concerns MCF7 breast.
For assay [6], the system named is HCT-116 colon.
In assay [7] the test system is KM12 colon.
The subject of assay [8] is HCC-2998 colon.

The panel holds about 83,000 compounds, 20% with a hit somewhere; the sample as a whole holds those more often.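 Single-concentration screen, 48 h exposure, 96-well plates. Endpoint: percent growth. Below 10 = active.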 A number with no mark means an inactive call. Calls of active or inactive are those of the source.

Consider `COc1ccc(-c2onc(N)c2-c2cc(OC)c3c(c2)OCO3)cc1`, for which the growth in assay [1] was 19.3%; in assay [2], 42.6%; in assay [3], -24.1% (active); in assay [4] it was 16.8%; in assay [5] it was 8.88% (active); in assay [6], 15.5%. In addition, the growth in assay [7] was 21.8%.
Take `CC1OC2CC(=O)OC2C2=C1C(=O)c1c(O)c3c(c(O)c1C2=O)C1CC(O)C3(O)C(C)O1` (stereo not given): the growth is -21.4% (active) in assay [1]; -98.7% (active) in assay [2]; -0.0926% (active) in assay [3]; -36.4% (active) in assay [4]; -71% (active) in assay [5]; -91.5% (active) in assay [6]. Besides, the growth was -28.4% (active) in assay [8] and -34.7% (active) in assay [7].
Consider `COc1ccc(/C(C#N)=C/c2cccc(OC)c2OC)cc1`, for which the growth in assay [1] is 80.7%; in assay [2], 78.1%; in assay [3], 9.46% (active); in assay [4] it was 65.2%; in assay [5] it was 66%; in assay [6], 89.7%. The growth in assay [8] is 78.4%; in assay [7], 56.7%.
For the compound `Cc1cc(SC#N)cc(C(C)(C)C)c1O`, the growth in assay [1] was 80%; in assay [2] it was 87.3%; in assay [3], 107%; in assay [4], 120%; in assay [5], 97.4%; in assay [6], 70.9%. Also, the growth in assay [8] was 109%; in assay [7], 105%.
On to `O=C1NC(=O)c2c(CCCSc3nc4ccccc4c(=O)n3CCc3ccccc3)cccc21`, for which the growth in assay [1] was 79.1%; in assay [2], 92.6%; in assay [3], 85.6%; in assay [4], 98.8%; in assay [5] it was 83.5%; in assay [6] it was 80%. In addition, the growth is 91.9% in assay [8] and 100% in assay [7].
`CCCCN1C(=O)CC(SC2CC(=O)N(CCCC)C2=O)C1=O` (stereo not given): the growth is 106% in assay [1]; 104% in assay [2]; 108% in assay [3]; 110% in assay [4]; 102% in assay [5]; 105% in assay [6]. Also, in assay [7], the growth is 107%.
Turning to `Cc1cccc(N=Cc2ccccc2O)c1C`, the growth in assay [1] was 106%; in assay [2] it was 90%; in assay [3], 102%; in assay [4], 112%; in assay [5], 98.8%; in assay [6] it was 106%. Moreover, the growth is 104% in assay [8] and 114% in assay [7].
For the compound `COc1cc(-c2nn(-c3cccc(NC(=O)NCCNC(=O)c4ccccc4)c3)cc2-c2ccncc2)ccc1Cl`, the growth was -7.51% (active) in assay [1]; -7.03% (active) in assay [2]; 2.69% (active) in assay [3]; 11.8% in assay [4]; 6.01% (active) in assay [5]; 3.85% (active) in assay [6]. In addition, the results for the growth in assay [8] and in assay [7] were 31.3% and 12.2%, respectively.
As to `COc1cc(-c2nn(-c3cccc(NC(=O)NCCNS(=O)(=O)c4ccc(Cl)cc4)c3)cc2-c2ccncc2)ccc1Cl`, the growth in assay [1] is 23.8%; in assay [2], -11.6% (active); in assay [3], 2.25% (active); in assay [4], 18.9%; in assay [5] it was 4.85% (active); in assay [6] it was 0.871% (active). Further, the growth in assay [8] was -9.49% (active); in assay [7] it was 7.63% (active).
For the compound `CC(=O)N[C@H](C(=O)N[C@@H](CCCNC(=N)N)C(=O)N[C@@H](CCCCN)C(=O)N[C@@H](CCCNC(=N)N)C(=O)N[C@]1(C)CCCCCC/C=C\CCC[C@@](C)(C(=O)N[C@@H](CCCNC(=N)N)C(=O)N[C@@H](CCC(=O)O)C(=O)N[C@@H](CC(C)C)C(=O)N[C@H](C(=O)N[C@@H](CCC(=O)O)C(N)=O)C(C)C)NC(=O)[C@H](CCC(N)=O)NC(=O)[C@H](CC(C)C)NC(=O)[C@H](CC(C)C)NC(=O)[C@H](CCCNC(=N)N)NC(=O)[C@H](CCCNC(=N)N)NC(=O)[C@H](CC(C)C)NC1=O)C(C)C`, the growth in assay [1] was -35.7% (active); in assay [2] it was -46% (active); in assay [3], 7.66% (active); in assay [4], 25.9%; in assay [5], -41.7% (active); in assay [6], 11.6%. Besides, the growth in assay [8] is 24.8%; in assay [7], -16.9% (active).
For `CC(C1=C(CN(C(=O)Cc2cn(-c3ccccc3)nc2-c2ccc(Cl)cc2)C(C)C)Cc2ccccc21)c1ccccn1` (stereo not given), the growth is 40.6% in assay [1]; 88% in assay [2]; 70.1% in assay [3]; 75.8% in assay [4]; 41.2% in assay [5]; 31.9% in assay [6]. Further, the figures for the growth in assay [8] and in assay [7] were 68% and 54.8%, respectively.
As for `COc1ccc(/C=C2\CCCC3=C2NC(N)=NC3c2ccc(OC)c(OC)c2)cc1OC` (stereo not given), the growth in assay [1] was 78.6%; in assay [2] it was 36.1%; in assay [3] it was 30.8%; in assay [4], 40.7%; in assay [5], 27.6%; in assay [6], 7.91% (active). For the same compound, the growth in assay [8] is 88%; in assay [7], 32.1%.
Turning to `CN(C)CCC1(c2ccccc2)CCN(C)C1=O` (stereo not given), the growth in assay [1] is 104%; in assay [2] it was 106%; in assay [3], 105%; in assay [4], 103%; in assay [5], 106%; in assay [6], 110%. For the same compound, the values for the growth in assay [8] and in assay [7] were 108% and 103%, respectively.
For the compound `COc1cc2c(Nc3ccc(S(N)(=O)=O)cc3)ncnc2c(OC)c1OC`, the growth was 97% in assay [1]; 126% in assay [2]; 105% in assay [3]; 95.7% in assay [4]; 96.6% in assay [5]; 108% in assay [6]. Also, the growth in assay [8] was 98.4%; in assay [7], 99.2%.
